Screening results (PubChem)
Cycloheximide cs – counter-screen for Shiga toxin inhibitors: cycloheximide protein synthesis inhibition | 300,000 compounds, 12% hits | max response, % | AID 2314 | cell reporter, cycloheximide protein synthesis inhibition counterscreen; in the data active means max response mostly above about 13%, no sharp cut-off; inactive means mostly below about 14%; further: read at 38.3 µM for the half of the compounds with a filed dose; 0% is about no effect
SARS PLP yeast – SARS-CoV PLP inhibition in yeast | Potency, µM (highest dose often 32.9 µM), for inactives: at the highest dose activity, positive = growth rescue, hits mostly activators | S. cerevisiae expressing SARS-CoV PLpro, growth rescue | 330,000 compounds, 0.19% hits; further: potency means the concentration at half of the fitted maximal effect; 0% is about no effect; nearly all actives have a fitted effect of over 55% in size
Shiga inhibitor – Shiga toxin inhibition. Vero cells, Shiga toxin protein synthesis inhibition reporter. inhibition, % at 38.7 µM. 290,000 compounds, 9.2% hits. AID 2315; in the data active means inhibition mostly above about 28%, no sharp cut-off; inactive means mostly below about 43%; further: 0% is about no effect
Pf growth 48h – inhibits P. falciparum growth in the first generation, 48 h; 310,000 compounds, 5.9% hits; AID 504832; P. falciparum luciferase growth in erythrocytes, 48 h; Potency, µM (series often up to 28.7 µM), for the others: top-dose activity change, negative = inhibition, hits mostly inhibitors; active means well fitted inhibition curve with a large enough effect; inconclusive means small, poorly fitted or top-dose-only effect, or another doubt; inactive means no such curve, though single readings can be large or run the other way; further: potency means the concentration at half of the fitted maximal effect; on the % scale 0 is the no-effect control and ±100 the full control effect
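Cell-based growth assay: transgenic P. falciparum expressing firefly luciferase, cultured in red cells within RPMI 1640 containing 0.5% w/v Albumax, 24 mM bicarbonate and gentamycin. A drop in luciferase activity indicates inhibition.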
Pf growth 96h – P. falciparum growth inhibition at 96 hour, primary screen for plastid delayed-death inhibitors; P. falciparum luciferase reporter growth, 96 h; Potency, µM (series often up to 28.7 µM), for inactives: top-dose activity change, negative = inhibition, most hits filed as inhibitors; 320,000 compounds, 6.9% hits; AID 504834; active means well fitted inhibition curve with a large enough effect; inconclusive means small, poorly fitted or top-dose-only effect, or another doubt; inactive means no such curve, though single readings can be large or run the other way; further: potency means the concentration at half of the fitted maximal effect; on the % scale 0 is the no-effect control and ±100 the full control effect
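Cell-based qHTS: luciferase-tagged P. falciparum in erythrocytes (2% hematocrit, 0.05% parasitemia final) incubated with compounds for 96 hours, 37 C, 5% CO2; luciferase detection reagent then added and luminescence measured.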
NS1 function inh – inhibitors of influenza NS1 protein function | Potency, µM (highest dose often 46.1 µM), inactives show top-dose activity, positive = more growth | 270,000 compounds, 0.4% hits; further: potency means the concentration at half of the fitted maximal effect; actives are rising curves; nearly all actives have a fitted effect of over 50% in size
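In this qHTS, NS1 from influenza A is expressed in budding yeast, where it slows growth. Cells are switched from glucose to 2% galactose medium (pH 6.0, -URA), treated with compound, and growth recovery is read at OD600.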
Active calls of the source: *. Rows were chosen to be rich in hits. Some 21% of all compounds tested hit in one or more screens of this group. Unless noted, the call rests on the fitted dose curve.

Results for O=C(Nc1ccc(Cl)cn1)c1cccc(OCc2ccccc2)c1 ?
Cycloheximide cs: 21.5*; SARS PLP yeast: -3.0%; Shiga inhibitor: 48.0*; Pf growth 48h: 9.0%; Pf growth 96h: 131.2%; NS1 function inh: -6.2%

Results for CC1(C)Oc2ccc(C(=O)NN)cc2NC1=O ?
Cycloheximide cs: 3.0; SARS PLP yeast: 1.5%; Shiga inhibitor: 19.7; Pf growth 48h: 13.6%; Pf growth 96h: -2.9%

Results for Cc1ccc(C(=O)N(C)CC(=O)Nc2cccc(C)c2C)o1 ?
Cycloheximide cs: -1.1; SARS PLP yeast: -1.0%; Shiga inhibitor: -4.5; Pf growth 48h: -7.7%; Pf growth 96h: 14.6%; NS1 function inh: 4.7%

What do the screens show for `O=C(c1cnn(-c2cccc(F)c2)c1)c1ccccc1O`?
Cycloheximide cs: 24.3*; SARS PLP yeast: -0.9%; Shiga inhibitor: 100.1*; Pf growth 48h: 68.6%; Pf growth 96h: 141.6%; NS1 function inh: 2.9%

Results for CCN1CCN(C(CNS(=O)(=O)c2ccc(Cl)cc2)c2cccnc2)CC1 (stereo not drawn) ?
Cycloheximide cs: -4.4; SARS PLP yeast: -1.4%; Shiga inhibitor: 10.0; Pf growth 48h: -29.7%; Pf growth 96h: -15.7%; NS1 function inh: 8.2%

How did Brc1cccc(Nc2nc(-c3cccnc3)cs2)c1 do in these assays?
Cycloheximide cs: 25.3*; SARS PLP yeast: -12.9%; Pf growth 48h: 0.5%; Pf growth 96h: 102.2%; NS1 function inh: -51.5%

What do the screens show for `Cn1c(=O)c2[nH]c(CCCCc3nc4c([nH]3)c(=O)n(C)c(=S)n4C)nc2n(C)c1=S`?
NS1 function inh: -5.0%

What do the screens show for `O=C(NCCNC(=O)c1cc(Cl)ccc1Cl)c1ccco1`?
Cycloheximide cs: -5.8; SARS PLP yeast: 4.8%; Shiga inhibitor: -14.1; Pf growth 48h: -0.5%; Pf growth 96h: 29.2%; NS1 function inh: -1.2%

How did COc1ccccc1NC(=O)CSCC(N)=O do in these assays?
Cycloheximide cs: -2.5; SARS PLP yeast: 0.4%; Shiga inhibitor: -3.5; Pf growth 48h: 9.1%; NS1 function inh: inconclusive

Results for CCOC(=O)C1CCCN(CC(O)COCc2ccccc2OC)C1 (stereo not drawn) ?
Cycloheximide cs: -6.9; SARS PLP yeast: -0.6%; Shiga inhibitor: 12.2; Pf growth 48h: inconclusive; Pf growth 96h: inconclusive; NS1 function inh: 6.4%

What do the screens show for `[N-]=[N+]=N[C@@H]1[C@H](O)[C@H](CO)O[C@@H]1n1cnc2c(N)ncnc21`?
NS1 function inh: -9.0%

Results for O=C(CSc1ccc(F)cc1)N1CCC(c2nc3ccccc3s2)CC1 ?
Cycloheximide cs: 10.3; SARS PLP yeast: -26.3%; Shiga inhibitor: 16.5; Pf growth 48h: inconclusive; Pf growth 96h: -16.1%; NS1 function inh: -148.3%

What do the screens show for `CCc1nnc(NC(=O)c2ccc(Br)o2)s1`?
Cycloheximide cs: 1.2; SARS PLP yeast: 3.1%; Shiga inhibitor: -2.3; Pf growth 48h: 20.6%; Pf growth 96h: 5.86µM*; NS1 function inh: -8.4%

How did CC(=O)c1cccc(NS(=O)(=O)c2ccc(NC(=O)N3CCCCC3)cc2)c1 do in these assays?
Cycloheximide cs: -1.7; SARS PLP yeast: -3.8%; Shiga inhibitor: 16.9; Pf growth 48h: 3.6%; Pf growth 96h: 10.4µM*; NS1 function inh: -5.4%

How did CCc1c(C)[nH]c2ccc(OC)cc2c1=S do in these assays?
Cycloheximide cs: -2.1; SARS PLP yeast: -1.1%; Shiga inhibitor: -10.7; Pf growth 48h: inconclusive; Pf growth 96h: inconclusive; NS1 function inh: -3.6%

How did CSc1ncccc1C(=O)OCC(=O)Nc1ccc2c(c1)OCO2 do in these assays?
Cycloheximide cs: 11.7; SARS PLP yeast: -3.6%; Shiga inhibitor: 35.4*; Pf growth 48h: 25.4%; Pf growth 96h: 26.8%
